Tests used:
Experiment in all cases: thermal shift delta Tm vs DMSO control; higher = stronger stabilization (binding)
Conditions in all cases: 12.5 µM; protein concentration 2 µM
LOC_OS02G45750-cb003 = test system: LOC_OS02G45750-cb003
Summary of the method: (§1)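 Rice kinase domain constructs, made in E. coli and purified, were placed in 96-well plates at 2 μM in 19.5 μl of 100 mM potassium phosphate pH 7.5, 150 mM NaCl, 10% glycerol and 5 × SYPRO Orange, with compound in DMSO. A temperature ramp from 25°C to 95°C at 0.05°C/s was used for differential scanning fluorimetry. The melting temperature shift is a triplicate mean compared with DMSO-only protein, derived from Boltzmann fits.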

LOC_OS02G54510-cb004 = test system: LOC_OS02G54510-cb004
Summary of the method: as §1

LOC_OS03G04050-cb001 = test system: LOC_OS03G04050-cb001
Summary of the method: as §1

LOC_OS03G12390-cb001 = test system: LOC_OS03G12390-cb001
Summary of the method: as §1

LOC_OS03G27990-cb004 = test system: LOC_OS03G27990-cb004
Summary of the method: as §1

LOC_OS03G50450-cb001 = test system: LOC_OS03G50450-cb001
Summary of the method: as §1

LOC_OS03G50810-cb003 = test system: LOC_OS03G50810-cb003
Summary of the method: as §1

LOC_OS04G35114-cb001 = test system: LOC_OS04G35114-cb001
Summary of the method: as §1

LOC_OS04G38480-cb003 = test system: T1, LOC_OS04G38480-cb003
T1 sequence (whole entry): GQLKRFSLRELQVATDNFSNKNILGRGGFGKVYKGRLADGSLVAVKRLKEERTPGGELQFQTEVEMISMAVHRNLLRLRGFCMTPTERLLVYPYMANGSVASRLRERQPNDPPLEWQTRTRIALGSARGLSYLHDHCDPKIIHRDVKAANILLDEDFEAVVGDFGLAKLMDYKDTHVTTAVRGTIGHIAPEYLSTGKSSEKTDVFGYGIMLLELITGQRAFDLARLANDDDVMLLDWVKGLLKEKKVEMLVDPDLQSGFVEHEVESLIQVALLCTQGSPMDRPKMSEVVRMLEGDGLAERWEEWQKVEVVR
Summary of the method: as §1

LOC_OS04G41100-cb001 = test system: T2, LOC_OS04G41100-cb001
T2 sequence (whole entry): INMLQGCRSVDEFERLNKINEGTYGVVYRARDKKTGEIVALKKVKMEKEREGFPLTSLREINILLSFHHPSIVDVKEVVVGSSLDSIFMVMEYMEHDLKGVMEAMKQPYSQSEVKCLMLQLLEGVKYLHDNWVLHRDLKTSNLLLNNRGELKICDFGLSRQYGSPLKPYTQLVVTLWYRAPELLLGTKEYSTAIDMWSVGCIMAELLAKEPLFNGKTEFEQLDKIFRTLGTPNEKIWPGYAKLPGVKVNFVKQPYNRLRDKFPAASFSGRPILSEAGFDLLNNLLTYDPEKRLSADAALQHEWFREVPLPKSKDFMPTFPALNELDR
Summary of the method: as §1

LOC_OS04G57630-cb004 = test system: LOC_OS04G57630-cb004
Summary of the method: as §1

LOC_OS05G07850-cb002 = test system: LOC_OS05G07850-cb002
Summary of the method: as §1

LOC_OS05G16824-cb004 = test system: LOC_OS05G16824-cb004
Summary of the method: as §1

LOC_OS05G28520-cb001 = test system: LOC_OS05G28520-cb001
Summary of the method: as §1

LOC_OS05G30820-cb001 = test system: LOC_OS05G30820-cb001
Summary of the method: as §1

LOC_OS05G43570-cb004 = test system: LOC_OS05G43570-cb004
Summary of the method: as §1

LOC_OS06G16330-cb003 = test system: LOC_OS06G16330-cb003
Sequence of LOC_OS06G16330-cb003 (as listed by the source): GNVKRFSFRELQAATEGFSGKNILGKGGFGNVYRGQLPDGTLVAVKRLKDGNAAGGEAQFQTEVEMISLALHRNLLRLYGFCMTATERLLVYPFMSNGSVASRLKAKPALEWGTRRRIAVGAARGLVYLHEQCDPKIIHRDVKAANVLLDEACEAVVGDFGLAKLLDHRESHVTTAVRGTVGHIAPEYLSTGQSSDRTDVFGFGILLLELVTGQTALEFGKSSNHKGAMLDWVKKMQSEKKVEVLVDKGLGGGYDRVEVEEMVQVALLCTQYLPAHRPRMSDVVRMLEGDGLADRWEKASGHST
Summary of the method: as §1

LOC_OS06G22820-cb001 = test system: T3, LOC_OS06G22820-cb001
T3 sequence (whole entry): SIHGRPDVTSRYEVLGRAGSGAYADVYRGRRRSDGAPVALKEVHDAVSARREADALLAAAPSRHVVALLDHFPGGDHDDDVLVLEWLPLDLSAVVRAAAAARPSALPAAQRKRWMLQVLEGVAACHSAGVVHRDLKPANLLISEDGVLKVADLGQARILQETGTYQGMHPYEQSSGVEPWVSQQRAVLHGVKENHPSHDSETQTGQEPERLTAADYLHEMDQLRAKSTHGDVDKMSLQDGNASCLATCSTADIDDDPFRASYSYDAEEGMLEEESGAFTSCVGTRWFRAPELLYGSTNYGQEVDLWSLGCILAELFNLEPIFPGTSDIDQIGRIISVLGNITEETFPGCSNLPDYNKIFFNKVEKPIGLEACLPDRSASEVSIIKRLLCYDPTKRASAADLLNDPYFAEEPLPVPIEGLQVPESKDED
Summary of the method: as §1

LOC_OS07G06570-cb004 = test system: LOC_OS07G06570-cb004
Summary of the method: as §1

LOC_OS07G07230-cb001 = test system: LOC_OS07G07230-cb001
Summary of the method: as §1
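Note: purified Escherichia coli-expressed rice kinase domain construct.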

N#Cc1c(O)c2c(-c3ccc(-c4ccccc4O)cc3)csc2[nH]c1=O
thermal shift delta Tm (LOC_OS02G45750-cb003): 1.29 °C
thermal shift delta Tm (LOC_OS02G54510-cb004): 0.51 °C
thermal shift delta Tm (LOC_OS03G04050-cb001): 0.84 °C
thermal shift delta Tm (LOC_OS03G12390-cb001): 0.75 °C
thermal shift delta Tm (LOC_OS03G27990-cb004): 0.45 °C
thermal shift delta Tm (LOC_OS03G50450-cb001): 0.66 °C
thermal shift delta Tm (LOC_OS03G50810-cb003): 0.88 °C
thermal shift delta Tm (LOC_OS04G35114-cb001): 0.58 °C
thermal shift delta Tm (LOC_OS04G38480-cb003): 1.99 °C
thermal shift delta Tm (LOC_OS04G41100-cb001): 0.62 °C
thermal shift delta Tm (LOC_OS04G57630-cb004): 0.93 °C
thermal shift delta Tm (LOC_OS05G07850-cb002): 0.59 °C
thermal shift delta Tm (LOC_OS05G16824-cb004): -0.44 °C
thermal shift delta Tm (LOC_OS05G28520-cb001): 1.06 °C
thermal shift delta Tm (LOC_OS05G30820-cb001): 0.78 °C
thermal shift delta Tm (LOC_OS05G43570-cb004): 1.18 °C
thermal shift delta Tm (LOC_OS06G16330-cb003): 1.03 °C
thermal shift delta Tm (LOC_OS06G22820-cb001): 0.91 °C
thermal shift delta Tm (LOC_OS07G06570-cb004): 1.2 °C
thermal shift delta Tm (LOC_OS07G07230-cb001): 0.19 °C

CCc1cc(Nc2nccc(-c3c(-c4ccc(OC)c(C(=O)Nc5c(F)cccc5F)c4)nc4ccccn34)n2)c(OC)cc1N1CCC(N2CCN(S(C)(=O)=O)CC2)CC1
thermal shift delta Tm (LOC_OS02G45750-cb003): -0.02 °C
thermal shift delta Tm (LOC_OS02G54510-cb004): 0.08 °C
thermal shift delta Tm (LOC_OS03G04050-cb001): 0.66 °C
thermal shift delta Tm (LOC_OS03G12390-cb001): 0.08 °C
thermal shift delta Tm (LOC_OS03G27990-cb004): 0.49 °C
thermal shift delta Tm (LOC_OS03G50450-cb001): 0.27 °C
thermal shift delta Tm (LOC_OS03G50810-cb003): 0.2 °C
thermal shift delta Tm (LOC_OS04G35114-cb001): 0.36 °C
thermal shift delta Tm (LOC_OS04G38480-cb003): 0.7 °C
thermal shift delta Tm (LOC_OS04G41100-cb001): 0.67 °C
thermal shift delta Tm (LOC_OS04G57630-cb004): -0.18 °C
thermal shift delta Tm (LOC_OS05G07850-cb002): 0.07 °C
thermal shift delta Tm (LOC_OS05G16824-cb004): -0.08 °C
thermal shift delta Tm (LOC_OS05G28520-cb001): 1.11 °C
thermal shift delta Tm (LOC_OS05G30820-cb001): 0.41 °C
thermal shift delta Tm (LOC_OS05G43570-cb004): 0.31 °C
thermal shift delta Tm (LOC_OS06G16330-cb003): -0.08 °C
thermal shift delta Tm (LOC_OS06G22820-cb001): 0.94 °C
thermal shift delta Tm (LOC_OS07G06570-cb004): 0.75 °C
thermal shift delta Tm (LOC_OS07G07230-cb001): 0.69 °C

Nc1cccc(-c2cc3c(Oc4cccc(O)c4)ncnc3[nH]2)c1
thermal shift delta Tm (LOC_OS02G45750-cb003): 5.52 °C
thermal shift delta Tm (LOC_OS02G54510-cb004): 1.7 °C
thermal shift delta Tm (LOC_OS03G04050-cb001): 0.45 °C
thermal shift delta Tm (LOC_OS03G12390-cb001): 5.94 °C
thermal shift delta Tm (LOC_OS03G27990-cb004): 3.84 °C
thermal shift delta Tm (LOC_OS03G50450-cb001): 0.38 °C
thermal shift delta Tm (LOC_OS03G50810-cb003): 1.5 °C
thermal shift delta Tm (LOC_OS04G35114-cb001): 4.56 °C
thermal shift delta Tm (LOC_OS04G38480-cb003): 2.16 °C
thermal shift delta Tm (LOC_OS04G41100-cb001): 1.12 °C
thermal shift delta Tm (LOC_OS04G57630-cb004): 1.21 °C
thermal shift delta Tm (LOC_OS05G07850-cb002): 11.1 °C
thermal shift delta Tm (LOC_OS05G16824-cb004): 5.59 °C
thermal shift delta Tm (LOC_OS05G28520-cb001): 0.57 °C
thermal shift delta Tm (LOC_OS05G30820-cb001): 1.14 °C
thermal shift delta Tm (LOC_OS05G43570-cb004): 0.77 °C
thermal shift delta Tm (LOC_OS06G16330-cb003): 4.75 °C
thermal shift delta Tm (LOC_OS06G22820-cb001): 0.88 °C
thermal shift delta Tm (LOC_OS07G06570-cb004): 1.36 °C
thermal shift delta Tm (LOC_OS07G07230-cb001): -0.21 °C

CCNC(=O)C#Cc1ccc2c(C(=Nc3ccc(CN(C)C)cc3)c3ccccc3)c(O)[nH]c2c1
thermal shift delta Tm (LOC_OS02G45750-cb003): 7.14 °C
thermal shift delta Tm (LOC_OS02G54510-cb004): 2.44 °C
thermal shift delta Tm (LOC_OS03G04050-cb001): -0.2 °C
thermal shift delta Tm (LOC_OS03G12390-cb001): 1.25 °C
thermal shift delta Tm (LOC_OS03G27990-cb004): 0.99 °C
thermal shift delta Tm (LOC_OS03G50450-cb001): 0.07 °C
thermal shift delta Tm (LOC_OS03G50810-cb003): 4.57 °C
thermal shift delta Tm (LOC_OS04G35114-cb001): 9.15 °C
thermal shift delta Tm (LOC_OS04G38480-cb003): 1.25 °C
thermal shift delta Tm (LOC_OS04G41100-cb001): 4.14 °C
thermal shift delta Tm (LOC_OS04G57630-cb004): 2.92 °C
thermal shift delta Tm (LOC_OS05G07850-cb002): 5.17 °C
thermal shift delta Tm (LOC_OS05G16824-cb004): 8.59 °C
thermal shift delta Tm (LOC_OS05G28520-cb001): 0.18 °C
thermal shift delta Tm (LOC_OS05G30820-cb001): 0.42 °C
thermal shift delta Tm (LOC_OS05G43570-cb004): 0.36 °C
thermal shift delta Tm (LOC_OS06G16330-cb003): 1.85 °C
thermal shift delta Tm (LOC_OS06G22820-cb001): 0.09 °C
thermal shift delta Tm (LOC_OS07G06570-cb004): 0.62 °C
thermal shift delta Tm (LOC_OS07G07230-cb001): -0.34 °C

CCCCCCCCCC(=O)CC(O)S(=O)(=O)O (stereo not given) [Sodium Houttuyfonate]
thermal shift delta Tm (LOC_OS02G45750-cb003): 0.77 °C
thermal shift delta Tm (LOC_OS02G54510-cb004): 0.52 °C
thermal shift delta Tm (LOC_OS03G04050-cb001): 0.5 °C
thermal shift delta Tm (LOC_OS03G12390-cb001): 0.34 °C
thermal shift delta Tm (LOC_OS03G27990-cb004): 0.41 °C
thermal shift delta Tm (LOC_OS03G50450-cb001): 0.36 °C
thermal shift delta Tm (LOC_OS03G50810-cb003): 0.37 °C
thermal shift delta Tm (LOC_OS04G35114-cb001): 0.65 °C
thermal shift delta Tm (LOC_OS04G38480-cb003): 1.54 °C
thermal shift delta Tm (LOC_OS04G41100-cb001): 0.45 °C
thermal shift delta Tm (LOC_OS04G57630-cb004): 0.61 °C
thermal shift delta Tm (LOC_OS05G07850-cb002): 0.71 °C
thermal shift delta Tm (LOC_OS05G16824-cb004): -0.1 °C
thermal shift delta Tm (LOC_OS05G28520-cb001): 0.13 °C
thermal shift delta Tm (LOC_OS05G30820-cb001): 0.21 °C
thermal shift delta Tm (LOC_OS05G43570-cb004): 0.52 °C
thermal shift delta Tm (LOC_OS06G16330-cb003): -8.96 °C
thermal shift delta Tm (LOC_OS06G22820-cb001): -0.11 °C
thermal shift delta Tm (LOC_OS07G06570-cb004): 0.7 °C
thermal shift delta Tm (LOC_OS07G07230-cb001): 0.34 °C

— the supplement of paper PMC9694430
